Assays:
[1] = system: Human papillomavirus type 1a protein E7 (residues 44-93); assay: HPV1a E7 fragment binders on microarrays, primary screen, biochemical, small-molecule microarray, residues 44-93, 635 nm fluorescence (AID 1108); conditions: small-molecule microarray binding, fluorescence 635 nm; higher = more signal;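 also: E7 fragment applied at 1 µg/mL in TBST for 1 h at 4 C; score combines spot fluorescence with its signal to noise ratio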
[2] = modulators of HCV replicon luciferase signal, primary screen, HCV replication inhibitor project, Huh7 cells, luciferase reporter (AID 1109); conditions: 48 h, higher = more signal;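 also: huh7 hepatoma cells harbouring a luciferase neomycin HCV replicon reporter; luciferase luminescence as measure of HCV replicon replication; test concentration not given here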
[3] = target: Left-right determination factor 2 (Homo sapiens) (UniProt O00292); assay: LEFTY2 binders on small-molecule microarrays, primary screen, biochemical, small-molecule microarray, 635 nm fluorescence scan (AID 1110); conditions: LEFTY2 binding, higher = more signal
Sequence of Left-right determination factor 2 (Homo sapiens) (O00292 whole entry, looked up): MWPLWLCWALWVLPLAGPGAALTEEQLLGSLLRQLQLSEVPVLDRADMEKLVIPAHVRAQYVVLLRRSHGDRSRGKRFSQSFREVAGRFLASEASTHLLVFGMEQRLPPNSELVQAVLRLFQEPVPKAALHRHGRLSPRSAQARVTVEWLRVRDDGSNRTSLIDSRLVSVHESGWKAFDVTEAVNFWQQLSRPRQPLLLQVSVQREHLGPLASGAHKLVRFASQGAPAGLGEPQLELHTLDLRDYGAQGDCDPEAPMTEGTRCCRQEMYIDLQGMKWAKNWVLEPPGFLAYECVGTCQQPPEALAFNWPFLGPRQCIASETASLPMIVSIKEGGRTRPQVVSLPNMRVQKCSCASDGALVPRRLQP

[4] = target: Calmodulin-1 (Homo sapiens) (UniProt P0DP23); assay: CALM1 binders on microarrays, EGTA buffer, profiling panel, biochemical, small-molecule microarray, Cy5-labelled CALM1 (AID 1111); conditions: Cy5-CALM1 binding fluorescence, higher = more signal;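 also: labelled calmodulin applied in Tris saline Tween buffer holding calcium plus EGTA and DTT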
[5] = target: Calmodulin-1 (Homo sapiens) (UniProt P0DP23); assay: calcium-bound CALM1 binders on microarrays, profiling panel, artefact control for SMM control-protein annotation, biochemical, small-molecule microarray, Cy5-labelled CALM1, plus calcium (AID 1112); conditions: Cy5-CALM1 binding fluorescence, higher = more signal;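 also: score merges spot fluorescence with signal to noise from triplicate slides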
[6] = small-molecule microarray binders of probe aWnt5a, primary screen, biochemical, biotinylated probe, 635/667 nm fluorescence (AID 1113); conditions: higher = more signal;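 also: score merges 667 nm fluorescence intensity with signal-to-noise per printed feature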
[7] = small-molecule microarray binders of probe aShh, primary screen, biochemical, biotinylated probe, 635/667 nm fluorescence (AID 1114); conditions: higher = more signal;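 also: probe is biotin-labelled aShh protein from a stem cell growth factor screen; measures binding of labelled protein to compounds printed on the slide; score merges feature fluorescence at 667 nm with signal-to-noise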
[8] = small-molecule microarray binders of probe aNog, primary screen, biochemical, biotinylated probe, 635/667 nm fluorescence (AID 1115); conditions: higher = more signal;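 also: probe is biotinylated aNog protein used at 0.15 µg/mL for 1 h at 4 C; z-score combines 667 nm fluorescence of each spot with its signal to noise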
[9] = target: Torsin-1A-interacting protein 1 (Homo sapiens) (UniProt Q5JTV8); assay: LAP1 binders from COS7 cell lysate, primary screen, small-molecule microarray, 635/667 nm fluorescence (AID 1116); conditions: COS7-hLAP1 lysate binding, 635 nm fluorescence, higher = more signal
Sequence of Torsin-1A-interacting protein 1 (Homo sapiens) (Q5JTV8 whole entry, looked up): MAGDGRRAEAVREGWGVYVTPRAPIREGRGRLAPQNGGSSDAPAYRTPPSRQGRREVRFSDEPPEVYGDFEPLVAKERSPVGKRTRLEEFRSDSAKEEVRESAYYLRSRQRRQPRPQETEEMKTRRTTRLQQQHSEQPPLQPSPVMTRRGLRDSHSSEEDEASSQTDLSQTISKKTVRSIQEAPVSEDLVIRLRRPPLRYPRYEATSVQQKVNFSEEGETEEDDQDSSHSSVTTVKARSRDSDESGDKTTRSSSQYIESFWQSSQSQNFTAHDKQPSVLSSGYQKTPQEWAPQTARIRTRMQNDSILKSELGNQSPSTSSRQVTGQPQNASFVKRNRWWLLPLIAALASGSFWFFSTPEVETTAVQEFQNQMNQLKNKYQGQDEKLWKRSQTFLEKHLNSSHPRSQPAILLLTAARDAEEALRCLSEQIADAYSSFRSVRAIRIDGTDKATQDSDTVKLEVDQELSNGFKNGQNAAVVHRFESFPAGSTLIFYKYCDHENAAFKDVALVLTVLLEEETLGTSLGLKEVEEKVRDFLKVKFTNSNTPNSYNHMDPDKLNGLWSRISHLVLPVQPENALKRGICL

[10] = target: Alpha-bungarotoxin (Bungarus multicinctus) (UniProt P60615); assay: alpha-bungarotoxin binders on microarray, profiling panel, artefact control for SMM control protein annotation, biochemical, small-molecule microarray, Alexa647 label, 635/667 nm fluorescence (AID 1117); conditions: alpha-BTX-A647 binding fluorescence, higher = more signal
Sequence of Alpha-bungarotoxin (Bungarus multicinctus) (P60615 whole entry, looked up): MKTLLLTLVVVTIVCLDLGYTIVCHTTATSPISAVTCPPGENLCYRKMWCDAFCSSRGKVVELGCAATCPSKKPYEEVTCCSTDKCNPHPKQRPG

Row | Compound | composite z-score [1] | z-score [2] | composite z-score [3] | composite z-score [4] | composite z-score [5] | composite z-score [6] | composite z-score [7] | composite z-score [8] | composite z-score [9] | composite z-score [10]
1 | CCCC[C@@H]1C[C@H]1[C@@H](NC(=O)c1ccco1)c1ccc(Cl)cc1 | 1.28 | -2.37 | 0.232 | 1.68 | 1.1 | -0.0125 | 0.336 | 0.314 | 1.4 | 1.33
2 | COCCOC(=O)N1C(=O)[C@@]2(c3cc(C#CC4=CCCCC4)ccc31)[C@H](c1ccc(O)cc1)N1[C@H](c3ccccc3)[C@H](c3ccccc3)OC(=O)[C@H]1[C@@H]2C(N)=O | 1.19 | -0.696 | 0.63 | 0.624 | 0.0442 | -0.0165 | 0.157 | -0.564 | 0.745 | 1.04
3 | C=CCNC(=O)[C@H]1[C@@H]2C(=O)O[C@@H](c3ccccc3)[C@@H](c3ccccc3)N2[C@@H](c2ccc(OCCO)cc2)[C@]12C(=O)N(C(=O)OCCOC)c1ccccc12 | 0.379 | -1.49 | 0.666 | 1.06 | 0.0523 | -0.14 | -0.0056 | -0.0681 | 0.985 | 1.66
4 | CN1C(=O)C2C=CC(C(O)c3ccc(-c4ccccc4)s3)N(N(c3ccccc3)c3ccccc3)C2C1=O (stereo not given) | 0.761 | 0.339 | -0.18 | 0.906 | 0.405 | 0.0324 | -0.0813 | 1.44 | 0.397 | 1.37
5 | COc1ccc(C(O)C2C=CC3C(=O)N(c4ccccc4)C(=O)C3N2Nc2ccccc2F)cc1OCc1ccccc1 (stereo not given) | 1.4 | -0.0689 | -0.477 | 2.15 | 0.983 | 0.108 | 0.232 | -0.115 | 1.2 | 1.55
6 | CC1CC/C=C\[C@H]2OC34C=CCN(C(C)(C)C)C(=O)[C@H]3N(CCCCCCO)C(=O)[C@@H]4C2C(=O)O1 (stereo not given in full) | -0.0409 | -0.549 | -1.06 | -0.0234 | 0.725 | -0.154 | -0.0553 | 0.0511 | 0.656 | -1.06
7 | C=CCN1C(=O)[C@]2(O[C@H](CCO)[C@@H]([Si](C)(C)c3ccc(OC)cc3)[C@@H]2C)c2cc(N3C(=O)c4cccc5cccc3c45)ccc21 | 1.17 | -5.11 | 0.164 | 0.719 | 0.124 | -0.159 | 0.0639 | -0.338 | 0.374 | 0.3
8 | COc1ccc(C(O)C2C=CC3C(=O)NC(=O)C3N2Nc2ccccn2)cc1 (stereo not given) | -1.08 | 0.824 | 0.494 | -1.3 | -0.498 | 0.0158 | -0.106 | 0.0861 | 0.658 | -0.0568
9 | CO[C@H]1O[C@H](CO)[C@@H](OC(=O)Nc2ccc(Br)cc2)[C@H](OC(=O)c2cc3ccccc3[nH]2)[C@H]1OC(=O)c1cc2ccccc2[nH]1 | 0.823 | -3.51 | -0.132 | 1.87 | 0.14 | 0.0775 | -0.262 | 0.121 | 0.926 | 0.353
10 | C=CCOC(=O)[C@H]1[C@@H]2C(=O)O[C@@H](c3ccccc3)[C@@H](c3ccccc3)N2[C@@H](c2ccc(OCCOC(=O)[C@H]3C[C@H]4C(=O)N5CCC[C@H]5C(=O)N4[C@H]3c3ccc(O)cc3)cc2)[C@]12C(=O)Nc1ccc(I)cc12 | 1.48 | 0.56 | 1.52 | 1.22 | 1.41 | 0.547 | 2.8 | 2.82 | 2.74 | 2.81
11 | CCOC(=O)C[C@H]1[C@H](OC(=O)c2cc3ccccc3oc2=O)[C@@H](NC(=O)Cc2ccc(OC)cc2)c2cc(OCCCO)ccc2N1C(=O)c1ccccc1 | 0.856 | -0.273 | 0.427 | -0.13 | -0.342 | -0.139 | 0.299 | 1.75 | 0.559 | 0.258
12 | COC(=O)c1c(CC[C@@H](CO)NC(=O)N[C@H](Cn2cc(Cc3ccccc3)nn2)C(C)C)oc(C(C)=O)c1C(=O)OC | 0.712 | -0.0084 | 0.637 | -0.279 | -0.573 | -0.18 | 0.288 | -0.143 | 0.223 | 0.882
13 | COCCOC(=O)N1C(=O)[C@@]2(c3cc(C#Cc4ccc(OC)cc4)ccc31)[C@H](c1ccc(O)cc1)N1[C@H](c3ccccc3)[C@H](c3ccccc3)OC(=O)[C@H]1[C@@H]2C(=O)NC[C@H](O)c1ccccc1 | 1.44 | -2.2 | 0.598 | 1.18 | -0.209 | 0.0809 | 0.692 | -0.467 | 0.681 | 1.54
14 | COCCOC(=O)N1C(=O)[C@@]2(c3cc(C#CC4=CCCCC4)ccc31)[C@H](C(=O)Nc1nc3ccccc3s1)[C@H]1C(=O)O[C@H](c3ccccc3)[C@H](c3ccccc3)N1[C@@H]2c1ccccc1OCCO | 1.42 | -1.66 | 0.938 | 0.738 | 0.417 | 0.332 | 0.126 | 1.21 | 0.512 | 0.858
15 | CN1C2C=C(CCCO)C(C3C(=O)N(C(N)=O)C(=O)C32)C1c1ccc(CN2CCCC2)cc1 (stereo not given) | 0.138 | -0.149 | -0.943 | -0.224 | 0.0344 | -0.243 | 0.0278 | -0.328 | 0.0727 | 0.236
16 | CCOC(=O)[C@H]1CC=C2CC1C(=O)N1CCC[C@@H]1[C@@H]2O[Si](C)(C)C(C)(C)C (stereo not given in full) | -0.404 | -3.01 | 0.377 | -1.45 | -1.61 | -0.237 | -0.297 | 0.14 | -0.523 | -1.15
17 | COCCCNC(=O)[C@@]1(Cc2ccccc2N=[N+]=[N-])N=C(c2ccc(OCCCO)cc2)O[C@H]1c1ccccc1N=[N+]=[N-] | 0.852 | -2.86 | 0.431 | 1.72 | 0.686 | 0.168 | -0.477 | 1.43 | 0.561 | 1.74
18 | [N-]=[N+]=NCc1ccccc1[C@H]1OC(c2ccc(OCCCO)cc2)=N[C@@]1(Cc1ccccc1)C(=O)NCc1ccccc1 | 0.296 | -2.19 | 0.0739 | 1.45 | 0.727 | 0.075 | 0.22 | 0.683 | 0.881 | 0.761
19 | C=CCOC(=O)[C@H]1[C@@H]2C(=O)O[C@@H](c3ccccc3)[C@@H](c3ccccc3)N2[C@@H](c2ccc(OCCOC(=O)[C@H]3C[C@H]4C(=O)N5CCC[C@H]5C(=O)N4[C@H]3c3ccc(O)cc3)cc2)[C@]12C(=O)Nc1ccccc12 | 1.45 | -1.93 | 1.42 | 0.959 | -0.0987 | 0.0354 | 0.147 | -0.21 | 1.5 | 0.588
20 | CCCCN1CC=CC23O[C@@H]4C=CCOC(=O)[C@@H]4[C@H]2C(=O)N(CCCCCO)[C@@H]3C1=O (stereo not given in full) | -0.524 | 0.536 | -1.53 | -0.615 | -0.363 | -0.124 | 0.627 | 0.151 | 1.95 | -1.47
21 | C=C(CCCC)C(=O)CC[C@H](OC(C)=O)c1cccc(OCCO)c1 | -0.252 | -1.78 | -0.433 | -0.687 | -0.918 | -0.156 | -0.0709 | -0.036 | 1.31 | -0.653
22 | CC(C)c1ccc(NN2C(C(O)C(c3ccccc3)c3ccccc3)C=CC3C(=O)N(c4ccccc4)C(=O)C32)cc1 (stereo not given) | 1.42 | -0.276 | 0.219 | 1.27 | -0.147 | 0.0279 | 0.171 | 1.46 | 0.954 | 1.74
23 | COc1cc2c(cc1OC)CN(C(=O)[C@H]1[C@@H]3C(=O)O[C@@H](c4ccccc4)[C@@H](c4ccccc4)N3[C@@H](c3ccc(O)cc3)[C@]13C(=O)Nc1ccc(C#CCNC(N)=O)cc13)CC2 | -0.208 | -0.145 | 0.264 | -0.123 | 0.0061 | -0.0403 | 0.0141 | -0.198 | -0.0992 | -0.0782
24 | COc1cc2c(cc1O)C=[N+](Cc1cccc(OC(F)(F)F)c1)CC2 | -1.28 | -0.556 | -0.402 | -0.579 | -0.149 | -0.158 | -0.206 | -0.294 | 0.15 | 0.0656
25 | COCCOC(=O)N1C(=O)[C@@]2(c3cc(C#CCCO)ccc31)[C@H](C(=O)N1CCc3cc(OC)c(OC)cc3C1)[C@H]1C(=O)O[C@H](c3ccccc3)[C@H](c3ccccc3)N1[C@@H]2c1ccc(O)cc1 | 1.41 | -1.34 | 0.332 | 0.527 | 0.294 | -0.1 | 0.123 | 0.119 | 0.987 | 1.24
26 | CN1C(=O)[C@]2(Cc3ccccc3)N=C(c3ccc(OCCCO)cc3)O[C@@H]2c2ccccc21 | 1.46 | -1.36 | 0.235 | 0.33 | -0.323 | 0.0761 | 0.0469 | 0.849 | 1.3 | 0.51
27 | COC(=O)[C@@]1(Cc2ccc(F)cc2)[C@H]2c3cc(C(=O)N4CCCC4)n(Cc4ccc(C)o4)c3C[C@H]2CN1C(=O)c1ccccc1 | 1.4 | -2.32 | -0.699 | 1.48 | 0.558 | 0.319 | 0.862 | -0.632 | 0.11 | 0.948

— PubChem BioAssay
